This passage reports composite z-score and z-score results from PubChem BioAssay.

The nature of assay [1]: anti-His antibody binders, primary screen, artefact control for SMM control protein annotation, biochemical, small-molecule microarray, 635 nm fluorescence (AID 1128).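 Also: score merges feature fluorescence with signal-to-noise for each printed compound spot.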 To be noted: anti-His Alexa647 antibody binding, higher = more signal.
Assay [2] relates to Human papillomavirus type 1a E7 protein (residues 1-88). Kind of assay: HPV1a E7 small-molecule binders, primary screen, biochemical, small-molecule microarray, residues 1-88, 635 nm (AID 1129). As to conditions: small-molecule microarray binding, fluorescence 635 nm; higher = more signal.
The target of assay [3] is Focal adhesion kinase 1 (Homo sapiens) (UniProt Q05397). Kind of assay: small-molecule microarray binders of FAK, primary screen, biochemical, 635/667 nm fluorescence, BSA, DTT (AID 1130).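 Also: composite of spot emission at 667 nm and signal to noise over triplicate slides.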 To be noted: PTK2 binding, 635 nm fluorescence, higher = more signal.
Assay [4] has as its system Fibrinogen (Alexa647-labelled). Kind of assay: fibrinogen binders on compound microarrays, profiling panel, artefact control for SMM control-protein annotation, biochemical, small-molecule microarray, 635/667 nm fluorescence (AID 1131).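 Also: z-score merges 667 nm fluorescence with per-spot signal-to-noise over triplicate slides.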 To be noted: fibrinogen-A647 binding fluorescence, higher = more signal.
The target of assay [5] is Follistatin (Homo sapiens) (UniProt P19883). Kind of assay: follistatin binders on small-molecule microarrays, primary screen, biochemical, small-molecule microarray, 635/667 nm fluorescence (AID 1132). To be noted: FST binding, 635 nm fluorescence, higher = more signal.
Assay [6] deals with Fibroblast growth factor 2 (Homo sapiens) (UniProt P09038). Kind of assay: FGF2 binders on small-molecule microarrays, primary screen, biochemical, small-molecule microarray, 635/667 nm fluorescence (AID 1133). As to conditions: small-molecule microarray binding, FGF2, fluorescence 635/667; higher = more signal.
Assay [7] is described as follows: mitochondrial membrane potential change in A549 cells, profiling panel, cell-based, JC-1 fluorescence, basal, 24 h, 100 nL (AID 1138).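 Also: A549 lung adenocarcinoma cells under basal conditions with no added stimulus; test concentration not given here.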 As to conditions: higher = more signal.
For the next assay, the system named is Lefty1. Kind of assay: Lefty1 binders on small-molecule microarrays, primary screen, biochemical, small-molecule microarray, 635/667 nm fluorescence (AID 1139). To be noted: small-molecule microarray binding, fluorescence 635/667; higher = more signal.
Assay [8] relates to wheat germ agglutinin (Triticum aestivum), Alexa647-labelled. Kind of assay: wheat germ agglutinin binders on compound microarrays, profiling panel, artefact control for SMM control-protein annotation, biochemical, small-molecule microarray, 635/667 nm fluorescence (AID 1140).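 Also: score merges 667 nm feature emission with signal to noise over triplicate slides.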 To be noted: WGA-A647 binding, 635 nm fluorescence, higher = more signal.
Assay [9] addresses Luciferin 4-monooxygenase (Photinus pyralis) (UniProt P08659). Kind of assay: firefly luciferase enzyme inhibitors, primary screen, biochemical, luminescence, purified enzyme, 2006 set (AID 1141).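 Also: cell-free assay with purified firefly luciferase at 100 ng per well in PBS; test concentration not given here.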 To be noted: SteadyGlo luminescence, 30 min, higher = more signal, called active from +8 up or from −8 down.
The subject of assay [10] is Wnt5a (protein binding on small-molecule microarray). Kind of assay: Wnt5a binders on small-molecule microarray, primary screen, biophysical, 635/667 nm fluorescence (AID 1142).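 Also: fluorescence read at 667 nm with signal to noise per printed feature.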 To be noted: 635 nm fluorescence, higher = more signal.
A short description of assay [11]: cell viability in Huh7 cells, primary screen, cytotoxicity control for HCV replication inhibitor project, CellTiter-Glo luminescence, basal, 48 h (AID 1143).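 Also: Huh7 hepatoma cells carrying a hepatitis C replication reporter with no stimulus; test concentration not given here.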 To be noted: Huh7 HCV replicon, higher = more signal, called active from +8 up or from −8 down. On the technique in general: In ATP-based viability assays light output follows the ATP content of the culture.
Assay [12] in a line: P. aeruginosa biofilm formation inhibitors, primary screen, PAO1 strain, BacTiter-Glo luminescence, LB-PBS (AID 1144). To be noted: 12 h, higher = more signal.
Assay [13] is described as follows: CREB reporter modulators without forskolin, primary screen, cell-based, PC12, CRE-LacZ reporter, unstimulated (AID 1145). To be noted: no forskolin, luminescence, 4.5 h, higher = more signal, called active from +8 up or from −8 down.
A short description of assay [14]: CREB reporter modulators under forskolin, primary screen, cell-based, PC12, CRE-LacZ reporter, forskolin-stimulated (AID 1146).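 Also: PC12 cells with 6xCRE LacZ reporter stimulated by forskolin 10 µM; beta-galactosidase reporter signal reflecting CREB driven transcription.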 To be noted: luminescence, 4.5 h, higher = more signal, called active from +8 up or from −8 down.
Assay [15] concerns the target Streptavidin (Streptomyces avidinii) (UniProt P22629). Kind of assay: streptavidin binders on small-molecule microarray, primary screen, artefact control for SMM compound annotation, biophysical, 635/667 nm fluorescence (AID 1147).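 Also: signal reflects streptavidin binding to arrayed compounds as a control protein.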 As to conditions: streptavidin binding, higher = more signal.
A short description of assay [16]: small-molecule binders of probe aInhba, primary screen, biochemical, small-molecule microarray, 635/667 nm fluorescence (AID 1148).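 Also: score merges 667nm spot fluorescence with signal-to-noise for antibody binding to printed compounds.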 To be noted: higher = more signal.
The target of assay [17] is Torsin-1A (Homo sapiens) (UniProt O14656). Kind of assay: torsin A binders from cell lysate, primary screen, small-molecule microarray, wild-type, 635/667 nm (AID 1149). As to conditions: COS7 hTOR1A-WT lysate, 635 nm fluorescence, higher = more signal.
Assay [18] has the same target. Kind of assay: small-molecule binders of mutant TOR1A in lysate, primary screen, cell lysate, small-molecule microarray, COS7 lysate, 635/667 nm fluorescence (AID 1150).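 Also: score pools 667 nm emission and signal to noise measuring lysate protein binding.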 To be noted: COS7 hTOR1A mutant lysate, 635 nm fluorescence, higher = more signal.
Assay [19] relates to Sonic hedgehog protein (Shh). Kind of assay: small-molecule binders of Shh protein, primary screen, biochemical, small-molecule microarray, 635/667 nm fluorescence (AID 1151).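 Also: Shh protein binding to compounds spotted on small-molecule microarray slides; score combines spot fluorescence intensity with signal-to-noise across triplicate slides.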 To be noted: small-molecule microarray binding, 635 nm fluorescence; higher = more signal.

The source made the active and inactive calls. Unless noted, no rule for the calls is given here.

Sequence of Focal adhesion kinase 1 (Homo sapiens) (Q05397 whole entry, looked up): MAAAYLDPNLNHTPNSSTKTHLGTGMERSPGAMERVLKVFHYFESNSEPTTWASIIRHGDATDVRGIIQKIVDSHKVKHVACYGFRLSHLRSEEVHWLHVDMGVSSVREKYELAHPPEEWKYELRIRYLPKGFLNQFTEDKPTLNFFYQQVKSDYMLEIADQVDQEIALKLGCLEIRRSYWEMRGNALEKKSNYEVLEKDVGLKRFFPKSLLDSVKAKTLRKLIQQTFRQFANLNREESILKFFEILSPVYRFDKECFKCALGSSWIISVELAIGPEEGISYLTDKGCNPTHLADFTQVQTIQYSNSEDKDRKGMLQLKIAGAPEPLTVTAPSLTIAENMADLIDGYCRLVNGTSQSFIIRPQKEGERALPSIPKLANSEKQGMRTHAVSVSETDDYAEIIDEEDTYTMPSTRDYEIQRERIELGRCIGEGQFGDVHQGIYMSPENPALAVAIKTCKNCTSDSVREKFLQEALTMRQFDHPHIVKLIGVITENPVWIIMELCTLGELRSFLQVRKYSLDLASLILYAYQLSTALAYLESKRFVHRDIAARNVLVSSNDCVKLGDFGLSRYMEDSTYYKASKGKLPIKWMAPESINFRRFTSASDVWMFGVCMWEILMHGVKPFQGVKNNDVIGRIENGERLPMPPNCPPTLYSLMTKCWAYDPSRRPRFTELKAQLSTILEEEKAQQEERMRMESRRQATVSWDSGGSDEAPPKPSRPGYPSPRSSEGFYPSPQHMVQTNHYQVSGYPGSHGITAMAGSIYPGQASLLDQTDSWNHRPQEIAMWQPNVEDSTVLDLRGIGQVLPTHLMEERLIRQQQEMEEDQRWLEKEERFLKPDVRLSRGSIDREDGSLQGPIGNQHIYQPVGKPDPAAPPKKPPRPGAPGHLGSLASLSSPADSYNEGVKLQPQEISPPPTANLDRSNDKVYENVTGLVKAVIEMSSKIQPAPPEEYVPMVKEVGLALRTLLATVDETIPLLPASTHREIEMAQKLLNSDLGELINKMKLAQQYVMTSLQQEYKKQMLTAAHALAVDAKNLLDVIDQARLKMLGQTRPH
Sequence of Luciferin 4-monooxygenase (Photinus pyralis) (P08659 whole entry, looked up): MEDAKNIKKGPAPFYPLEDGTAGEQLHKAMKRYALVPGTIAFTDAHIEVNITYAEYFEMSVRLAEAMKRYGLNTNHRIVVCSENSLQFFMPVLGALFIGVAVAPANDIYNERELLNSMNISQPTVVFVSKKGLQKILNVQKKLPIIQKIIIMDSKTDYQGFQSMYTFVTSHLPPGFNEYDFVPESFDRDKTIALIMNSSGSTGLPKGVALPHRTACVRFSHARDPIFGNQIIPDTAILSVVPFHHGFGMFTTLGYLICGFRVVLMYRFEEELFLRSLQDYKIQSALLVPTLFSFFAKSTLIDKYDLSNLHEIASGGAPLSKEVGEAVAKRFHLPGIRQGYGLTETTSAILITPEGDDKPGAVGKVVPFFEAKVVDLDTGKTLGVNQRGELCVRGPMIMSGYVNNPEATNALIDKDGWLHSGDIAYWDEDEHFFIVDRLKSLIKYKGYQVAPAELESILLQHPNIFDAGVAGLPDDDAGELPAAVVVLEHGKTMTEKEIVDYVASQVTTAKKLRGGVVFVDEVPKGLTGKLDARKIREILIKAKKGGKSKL
Sequence of Follistatin (Homo sapiens) (P19883 whole entry, looked up): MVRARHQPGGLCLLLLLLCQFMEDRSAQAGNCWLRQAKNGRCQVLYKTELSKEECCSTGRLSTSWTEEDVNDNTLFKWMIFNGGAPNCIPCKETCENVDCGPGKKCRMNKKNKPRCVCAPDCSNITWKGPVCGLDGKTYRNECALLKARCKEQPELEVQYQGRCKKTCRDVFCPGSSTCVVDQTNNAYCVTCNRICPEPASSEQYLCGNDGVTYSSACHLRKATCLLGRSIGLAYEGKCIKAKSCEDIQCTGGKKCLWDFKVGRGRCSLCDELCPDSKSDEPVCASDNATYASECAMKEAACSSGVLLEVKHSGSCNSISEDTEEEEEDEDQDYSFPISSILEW
Sequence of Fibroblast growth factor 2 (Homo sapiens) (P09038 whole entry, looked up): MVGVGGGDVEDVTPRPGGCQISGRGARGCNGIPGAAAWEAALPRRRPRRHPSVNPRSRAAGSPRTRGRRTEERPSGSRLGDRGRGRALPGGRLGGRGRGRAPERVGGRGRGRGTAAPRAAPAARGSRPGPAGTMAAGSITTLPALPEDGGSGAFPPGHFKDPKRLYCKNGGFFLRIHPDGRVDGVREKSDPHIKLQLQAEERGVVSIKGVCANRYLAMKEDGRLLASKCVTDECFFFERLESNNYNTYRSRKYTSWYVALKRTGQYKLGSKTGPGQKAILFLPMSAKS
Sequence of Torsin-1A (Homo sapiens) (O14656 whole entry, looked up): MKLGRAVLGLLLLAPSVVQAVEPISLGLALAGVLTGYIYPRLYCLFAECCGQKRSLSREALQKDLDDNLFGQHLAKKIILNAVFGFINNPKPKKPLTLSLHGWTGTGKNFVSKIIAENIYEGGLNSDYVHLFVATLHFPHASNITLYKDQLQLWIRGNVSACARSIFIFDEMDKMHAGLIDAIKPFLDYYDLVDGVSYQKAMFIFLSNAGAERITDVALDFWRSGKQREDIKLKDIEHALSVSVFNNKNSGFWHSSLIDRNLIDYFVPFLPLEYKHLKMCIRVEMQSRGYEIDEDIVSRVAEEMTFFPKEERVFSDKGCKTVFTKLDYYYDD
Sequence of Streptavidin (Streptomyces avidinii) (P22629 whole entry, looked up): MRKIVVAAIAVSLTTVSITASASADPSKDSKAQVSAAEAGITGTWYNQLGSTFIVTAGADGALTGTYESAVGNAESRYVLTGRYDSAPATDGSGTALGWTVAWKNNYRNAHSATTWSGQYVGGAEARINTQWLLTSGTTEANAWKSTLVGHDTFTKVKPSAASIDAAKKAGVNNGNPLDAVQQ

For the molecule `NC(=O)NCC#Cc1ccc2c(c1)[C@]1(C(=O)N2)[C@H](c2ccc(O)cc2)N2[C@H](c3ccccc3)[C@H](c3ccccc3)OC(=O)[C@H]2[C@@H]1C(=O)N1CCN(c2ncccn2)CC1`, the composite z-score in assay [1] was 1.05; in [2], 0.855; in assay [3] it was -0.75; in [4], 0.486; in assay [5], 0.743; in [6] it was -0.0346. Also, the composite z-score is -0.112 in the assay on Lefty1; 0.297 in [8]; 0.0724 in assay [10]; 0.0219 in assay [15]; 0.181 in assay [16]; -0.219 with Torsin-1A (Homo sapiens) [17]. Further, the composite z-score was 0.412 with Torsin-1A (Homo sapiens) [18] and -0.37 in assay [19]. For the same molecule, the z-score is -1.1 in assay [7]; -1.43 (inactive) in assay [9]; 0.449 (inactive) in [11]; 0.185 (inactive) in assay [12]; 1.21 (inactive) in [13]; 0.128 (inactive) in assay [14].

As to `CN1C(=O)C2C(C1=O)C1C=C(c3ccc(CO)cc3)C2C(C2CC2)N1Cc1cc2c(cc1Br)OCO2` (stereo not given), the composite z-score in [1] came out at 2.81; in assay [2], 1.23; in [3] it was 1.47; in assay [4] it was 0.976; in assay [5], 1.23; in [6], 0.784. Besides, the composite z-score was found to be 0.175 in the assay with Lefty1; 1.18 in assay [8]; 0.164 in assay [10]; 1.75 in [15]; 0.138 in [16]; 1.16 in the assay with Torsin-1A (Homo sapiens) [17]. Besides, the values for the composite z-score (in the assay with Torsin-1A (Homo sapiens) [18]; in [19]) were 1.65 and 0.796, respectively. The z-score was 1.34 in assay [7]; -1.9 (inactive) in assay [9]; -5.17 (inactive) in [11]; -0.401 (inactive) in [12]; 0.622 (inactive) in assay [13]; -1.62 (inactive) in assay [14].

Consider `CCCCC(=C=CC[C@H](O)c1ccccc1OCCO)C[C@H](O)c1cc(Cl)cc(Cl)c1O`, for which the composite z-score in assay [1] was determined as 1.02; in [2], 0.955; in assay [3] it was 0.305; in assay [4] it was 0.517; in assay [5] it was 0.698; in assay [6], 0.28. Further, the composite z-score in the assay on Lefty1 is 0.249; in [8] it was 0.0162; in assay [10], 0.121; in [15] it was -0.18; in assay [16], -0.0471; with Torsin-1A (Homo sapiens) [17] it was 0.873. Moreover, the composite z-score with Torsin-1A (Homo sapiens) [18] stood at 0.234; in assay [19], 0.66. Besides, the z-score in assay [7] is -0.343; in assay [9] it was -1.27 (inactive); in assay [11], -0.433 (inactive); in assay [12], -0.0417 (inactive); in [13], 7.91 (inactive); in [14], 1.57 (inactive).

Take `CC(C)OC(=O)C1=CCC(c2cccc(Cl)c2)O1` (stereo not given): the composite z-score in [1] was 0.872; in assay [2], 0.291; in [3], -0.0871; in assay [4] it was 0.455; in assay [5], -0.328; in [6], -1.59. Also, the composite z-score with Lefty1 was -1.11; in assay [8] it was 0.58; in assay [10] it was -0.593; in assay [15], 0.245; in assay [16] it was -0.191; with Torsin-1A (Homo sapiens) [17], 1.07. Further, the composite z-score in the assay with Torsin-1A (Homo sapiens) [18] is -0.268; in [19] it was -1.49. For the same molecule, the z-score in assay [7] was -1.4; in assay [9], 2.09 (inactive); in [11] it was -5.17 (inactive); in assay [12] it was -2.12 (inactive); in [13], -0.471 (inactive); in assay [14], -0.154 (inactive).

For `CN(C)CCCC[C@@H]1NC(=O)[C@@H]2C[C@H](C(=O)NCCCCCCN)[C@H](c3ccc(O)cc3)N2C1=O`, the composite z-score in assay [1] is 0.297; in [2], 1.19; in assay [3] it was 1.55; in assay [4], 0.763; in [5], 1.35; in assay [6] it was 0.787. The composite z-score with Lefty1 amounted to 0.829; in assay [8], 0.998; in [10] it was 0.346; in assay [15], 1.19; in assay [16], 0.554; in the assay with Torsin-1A (Homo sapiens) [17] it was 0.613. Moreover, the composite z-score with Torsin-1A (Homo sapiens) [18] is 0.901; in [19], 0.945. Further, the z-score is -0.729 in assay [7]; 0.37 (inactive) in assay [9]; 0.255 (inactive) in assay [11]; -0.481 (inactive) in [12]; -0.122 (inactive) in assay [13]; 0.208 (inactive) in [14].
